Source: PubChem BioAssay (EPA / NIEHS)
Results filed as inconclusive are left out. Activity calls are given as the source filed them. Rule for the calls, unless noted: active = hit-call score of the fitted dose curve at least 0.9, where 1 is the maximum; inactive = score below 0.9.

Columns and labels:
[1] = biological target: human Retinoid X Receptor beta (RXRb), RXRB (gene 6257) (UniProt P28702); experiment: ATG_RXRb_TRANS: Attagene TRANS-FACTORIAL HepG2 Assay for human Retinoid X Receptor beta (RXRb) (AID 2283013; active = hit-call score of the fitted dose curve at least 0.9, where 1 is the maximum)
Chain of human Retinoid X Receptor beta (RXRb), RXRB (gene 6257) (P28702 whole entry, looked up, the tested form may be a part): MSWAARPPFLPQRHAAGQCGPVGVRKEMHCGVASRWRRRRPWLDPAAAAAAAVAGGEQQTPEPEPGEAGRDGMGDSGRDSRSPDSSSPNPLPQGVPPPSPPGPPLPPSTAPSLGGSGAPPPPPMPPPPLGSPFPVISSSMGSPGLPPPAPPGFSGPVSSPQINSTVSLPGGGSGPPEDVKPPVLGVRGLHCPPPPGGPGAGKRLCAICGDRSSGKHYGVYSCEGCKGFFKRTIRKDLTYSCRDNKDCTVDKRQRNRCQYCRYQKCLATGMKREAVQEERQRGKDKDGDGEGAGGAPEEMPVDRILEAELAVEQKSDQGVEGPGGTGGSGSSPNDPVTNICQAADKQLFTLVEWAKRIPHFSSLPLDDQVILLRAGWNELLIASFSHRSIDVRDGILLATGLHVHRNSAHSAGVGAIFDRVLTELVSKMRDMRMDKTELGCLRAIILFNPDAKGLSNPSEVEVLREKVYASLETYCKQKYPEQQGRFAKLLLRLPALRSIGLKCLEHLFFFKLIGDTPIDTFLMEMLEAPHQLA
Summary of the method: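 Transfect HepG2 with GAL4-UAS multi-reporter constructs (chimeric NR-Gal4, TRANS format); dose compound 24 h; isolate RNA, RT-PCR, FAM primer extension, HpaI digest; quantify by capillary electrophoresis; positive direction vs DMSO.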

[2] = read-out: E-selectin (Homo sapiens) (UniProt P16581); experiment: BSK_3C_Eselectin: BioMAP Diversity Plus: 3C Assay for Eselectin Biomarker Activity (AID 2283015); conditions: primary human endothelial cells (HUVEC); actives raise or lower the signal
Summary of the method: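 E-selectin ELISA readout, fitted bidirectionally relative to DMSO, taken 24 h post-dosing in HUVEC cultures of the 3C system. Overt cytotoxicity tracked with sulforhodamine B staining of parallel wells.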

[3] = read-out: Interleukin-1 alpha (IL1a), IL1A (gene 3552); experiment: BSK_BE3C_IL1a: BioMAP Diversity Plus: BE3C Assay for Interleukin-1 alpha (IL1a) Biomarker Activity (AID 2283016); conditions: primary human bronchial epithelial cells; actives raise or lower the signal
Summary of the method: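 BE3C primary human bronchial epithelium; cpd 24 h; IL-1a by ELISA; bidirectional fit vs DMSO; parallel SRB (0.1% SRB, 10% TCA fix, 560 nm) for cytotoxicity.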

[4] = read-out: Monocyte Chemoattractant Protein-1 (MCP1), CCL2 (gene 6347); experiment: BSK_3C_MCP1: BioMAP Diversity Plus: 3C Assay for Monocyte Chemoattractant Protein-1 (MCP1) Biomarker Activity (AID 2283017); conditions: primary human endothelial cells (HUVEC); actives raise or lower the signal
Summary of the method: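 MCP-1 was measured by ELISA 24 h after dosing in primary HUVEC 3C cultures and fitted in both directions relative to DMSO; cytotoxicity was checked by SRB total-protein staining in parallel wells.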

[5] = read-out: Monocyte Chemoattractant Protein-1 (MCP1), CCL2 (gene 6347); experiment: BSK_4H_MCP1: BioMAP Diversity Plus: 4H Assay for Monocyte Chemoattractant Protein-1 (MCP1) Biomarker Activity (AID 2283018); conditions: primary human endothelial cells (HUVEC); actives raise or lower the signal
Summary of the method: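 ELISA read-out of MCP-1 from human vascular endothelial primary cells taken at 24 hours after compound exposure. Activity was fitted in both directions relative to DMSO, which served as negative control.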

[6] = read-out: Human Leukocyte Antigen - DR isotype (HLADR), HLA-DRA (gene 3122); experiment: BSK_3C_HLADR: BioMAP Diversity Plus: 3C Assay for Human Leukocyte Antigen - DR isotype (HLADR) Biomarker Activity (AID 2283019); conditions: primary human endothelial cells (HUVEC); actives raise or lower the signal
Summary of the method: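 Bidirectional fitting against DMSO was applied to the HLA-DR ELISA signal from human umbilical vein endothelial cells, 24 h post-dose. Cytotoxicity came from parallel SRB total-protein staining; 3C proliferation was counted by SRB at 48 h.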

[7] = read-out: Interleukin-8 (IL8), CXCL8 (gene 3576); experiment: BSK_3C_IL8: BioMAP Diversity Plus: 3C Assay for Interleukin-8 (IL8) Biomarker Activity (AID 2283020); conditions: primary human endothelial cells (HUVEC); actives raise or lower the signal
Summary of the method: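 ELISA read-out of IL-8 from human umbilical vein endothelium, measured 24 h after chemical dosing. Activity is expressed relative to DMSO negative control, with both increases and decreases fitted.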

[8] = read-out: Monokine induced gamma interferon (MIG), CXCL9 (gene 4283); experiment: BSK_3C_MIG: BioMAP Diversity Plus: 3C Assay for Monokine induced gamma interferon (MIG) Biomarker Activity (AID 2283021); conditions: primary human endothelial cells (HUVEC); actives raise or lower the signal
Summary of the method: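 Read-out is ELISA detection of MIG on human umbilical vein endothelial cells, taken 24 h after dosing. Gain or loss of signal was scored relative to DMSO controls using bidirectional curve fitting.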

[9] = biological target: human Vitamin D Receptor (VDR), VDR (gene 7421) (UniProt P11473); experiment: ATG_VDR_TRANS: Attagene TRANS-FACTORIAL HepG2 Assay for human Vitamin D Receptor (VDR) (AID 2283022; active = hit-call score of the fitted dose curve at least 0.9, where 1 is the maximum)
Chain of human Vitamin D Receptor (VDR), VDR (gene 7421) (P11473 whole entry, looked up, the tested form may be a part): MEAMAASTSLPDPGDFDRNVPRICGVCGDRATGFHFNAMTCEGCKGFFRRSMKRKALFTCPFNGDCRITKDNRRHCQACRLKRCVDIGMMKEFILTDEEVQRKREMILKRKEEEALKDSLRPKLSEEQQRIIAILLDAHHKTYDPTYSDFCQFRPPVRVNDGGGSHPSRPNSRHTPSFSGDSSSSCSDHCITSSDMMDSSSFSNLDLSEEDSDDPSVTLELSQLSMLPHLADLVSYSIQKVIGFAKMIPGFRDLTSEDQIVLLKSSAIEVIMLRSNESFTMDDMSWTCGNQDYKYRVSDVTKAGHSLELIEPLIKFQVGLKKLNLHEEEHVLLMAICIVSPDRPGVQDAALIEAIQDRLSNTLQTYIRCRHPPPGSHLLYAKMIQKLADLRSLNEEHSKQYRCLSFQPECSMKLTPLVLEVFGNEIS
Summary of the method: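 Transactivation by an exogenous VDR-Gal4 chimera in transiently transfected HepG2 cells was measured as reporter transcript level 24 hours after chemical treatment. RT-PCR products were analysed by capillary electrophoresis and fitted in the positive direction relative to DMSO.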

[10] = BSK_3C_SRB: Viability Assessment in the BioMAP Diversity Plus: 3C Assay (AID 2283023); conditions: primary human endothelial cells (HUVEC);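 note: fitted both ways against DMSO so a hit may be signal rise or drop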
Summary of the method: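 Cytotoxicity readout in parallel HUVEC 3C cultures: after 24 h compound exposure, cells fixed with 10% TCA, stained with 0.1% SRB and read at 560 nm. Gain or loss relative to DMSO fitted.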

[11] = read-out: Matrix Metallopeptidase 1 (MMP1), MMP1 (gene 4312); experiment: BSK_BE3C_MMP1: BioMAP Diversity Plus: BE3C Assay for Matrix Metallopeptidase 1 (MMP1) Biomarker Activity (AID 2283024); conditions: primary human bronchial epithelial cells; actives raise or lower the signal
Summary of the method: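 Human bronchial epithelial cells (BE3C system) exposed to compound for 24 h; MMP1 then quantified by ELISA. Activity was fitted in both directions relative to DMSO.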

[12] = BSK_3C_Vis: BioMAP Diversity Plus: 3C Assay for Morphology Visualization (AID 2283025); conditions: primary human endothelial cells (HUVEC);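 note: fitted both ways so gain or loss versus DMSO counts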;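 for AC50: light microscopy image of cell morphology used as background control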
Summary of the method: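 Chemicals were added to primary human umbilical vein endothelium, cells were incubated 24 h, and morphology was then visualized by light microscopy. Gain or loss of signal was fitted bidirectionally relative to DMSO.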

[13] = read-out: Pselectin, SELP (gene 6403); experiment: BSK_4H_Pselectin: BioMAP Diversity Plus: 4H Assay for Pselectin Biomarker Activity (AID 2283026); conditions: primary human endothelial cells (HUVEC); actives raise or lower the signal
Summary of the method: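 ELISA read-out of P-selectin on human umbilical vein endothelium after 24 h of dosing. Values derive from bidirectional fitting relative to DMSO. Parallel SRB protein staining flagged overt cytotoxicity.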

[14] = BSK_4H_SRB: Viability Assessment in the BioMAP Diversity Plus: 4H Assay (AID 2283027); conditions: primary human endothelial cells (HUVEC);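 note: cells exposed to compound for 24 h before staining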
Summary of the method: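 Human umbilical vein endothelial cells were dosed with chemical and, after 24 h, fixed with 10% TCA, stained with 0.1% sulforhodamine B, and read at 560 nm to give total protein as a cytotoxicity measure. Bidirectional fitting relative to DMSO control.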

[15] = BSK_BE3C_SRB: Viability Assessment in the BioMAP Diversity Plus: BE3C Assay (AID 2283028); conditions: primary human bronchial epithelial cells;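 for AC50: fitted both ways so AC50 may mark signal gain or loss versus DMSO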
Summary of the method: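 Cytotoxicity read-out: SRB (0.1%) staining of TCA-fixed (10%) human lung bronchial epithelial cells, absorbance 560 nm, 24 h post-dosing. Curves fitted both directions relative to DMSO.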

[16] = read-out: Thrombomodulin, THBD (gene 7056); experiment: BSK_3C_Thrombomodulin: BioMAP Diversity Plus: 3C Assay for Thrombomodulin Biomarker Activity (AID 2283029); conditions: primary human endothelial cells (HUVEC); actives raise or lower the signal
Summary of the method: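 Read-out is ELISA of thrombomodulin on human umbilical vein endothelium 24 h after chemical dosing. Gain or loss of signal is scored relative to DMSO. Overt cytotoxicity is checked in parallel cultures by sulforhodamine B staining.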

[17] = read-out: Urokinase-type plasminogen activator receptor (uPAR), PLAUR (gene 5329); experiment: BSK_4H_uPAR: BioMAP Diversity Plus: 4H Assay for Urokinase-type plasminogen activator receptor (uPAR) Biomarker Activity (AID 2283030); conditions: primary human endothelial cells (HUVEC); actives raise or lower the signal
Summary of the method: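 uPAR level read by ELISA on HUVEC cultures (BioMAP 4H) 24 h post-dosing, analyzed for gain or loss relative to DMSO. Parallel SRB staining assessed overt cytotoxicity.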

[18] = read-out: Vascular endothelial growth factor receptor 2 (Homo sapiens) (UniProt P35968); experiment: BSK_4H_VEGFRII: BioMAP Diversity Plus: 4H Assay for Vascular endothelial growth factor receptor 2 (VEGFR2) Biomarker Activity (AID 2283031); conditions: primary human endothelial cells (HUVEC); actives raise or lower the signal
Summary of the method: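 Measured by ELISA after 24 h of compound treatment: VEGFR2 on primary human umbilical vein endothelial cells, fitted in both directions relative to DMSO. Parallel cultures received SRB staining (560 nm) for overt cytotoxicity.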

[19] = biological target: Retinoic acid receptor RXR-alpha (Homo sapiens) (UniProt P19793); experiment: ATG_RXRa_TRANS: Attagene TRANS-FACTORIAL HepG2 Assay for human Retinoid X Receptor alpha (RXRa) (AID 2283012; active = hit-call score of the fitted dose curve at least 0.9, where 1 is the maximum)
Chain of Retinoic acid receptor RXR-alpha (Homo sapiens) (P19793 whole entry, looked up, the tested form may be a part): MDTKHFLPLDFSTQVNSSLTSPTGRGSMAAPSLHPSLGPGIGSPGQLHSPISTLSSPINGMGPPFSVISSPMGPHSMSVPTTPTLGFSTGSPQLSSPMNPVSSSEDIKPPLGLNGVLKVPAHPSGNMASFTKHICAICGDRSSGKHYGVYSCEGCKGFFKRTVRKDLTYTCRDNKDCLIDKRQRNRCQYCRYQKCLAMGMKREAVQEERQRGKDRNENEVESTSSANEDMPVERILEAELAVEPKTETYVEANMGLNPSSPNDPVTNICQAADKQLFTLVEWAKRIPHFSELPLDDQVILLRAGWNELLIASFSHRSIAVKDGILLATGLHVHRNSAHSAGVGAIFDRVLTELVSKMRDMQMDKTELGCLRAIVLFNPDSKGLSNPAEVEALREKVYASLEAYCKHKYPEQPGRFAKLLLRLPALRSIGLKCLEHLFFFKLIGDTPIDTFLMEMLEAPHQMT
Summary of the method: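 Transient transfection of human HepG2 with multiple GAL4-UAS reporter constructs; 24 h compound exposure; total RNA isolated, reverse-transcribed, PCR-amplified, 6-FAM labelled, HpaI-cut, resolved by capillary electrophoresis. Positive-direction fit versus DMSO.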

[20] = biological target: human RAR-related Orphan Receptor gamma (RORg), RORC (gene 6097) (UniProt P51449); experiment: ATG_RORg_TRANS: Attagene TRANS-FACTORIAL HepG2 Assay for human RAR-related Orphan Receptor gamma (RORg) (AID 2283011; active = hit-call score of the fitted dose curve at least 0.9, where 1 is the maximum)
Chain of human RAR-related Orphan Receptor gamma (RORg), RORC (gene 6097) (P51449 whole entry, looked up, the tested form may be a part): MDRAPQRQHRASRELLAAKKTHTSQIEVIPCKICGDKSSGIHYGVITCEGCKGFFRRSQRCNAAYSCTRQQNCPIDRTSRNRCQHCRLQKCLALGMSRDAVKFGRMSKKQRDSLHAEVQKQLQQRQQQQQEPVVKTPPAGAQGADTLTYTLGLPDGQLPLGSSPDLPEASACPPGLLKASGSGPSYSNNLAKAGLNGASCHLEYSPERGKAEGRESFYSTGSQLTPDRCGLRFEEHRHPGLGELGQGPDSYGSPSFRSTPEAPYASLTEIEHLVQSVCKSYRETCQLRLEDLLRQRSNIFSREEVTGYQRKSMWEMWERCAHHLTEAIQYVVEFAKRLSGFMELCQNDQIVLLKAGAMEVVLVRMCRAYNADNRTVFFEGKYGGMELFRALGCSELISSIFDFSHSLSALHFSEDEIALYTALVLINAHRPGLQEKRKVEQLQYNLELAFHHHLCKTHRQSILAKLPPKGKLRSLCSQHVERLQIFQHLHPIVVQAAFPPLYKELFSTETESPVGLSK
Summary of the method: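 Reporter transcripts from a transfected RORg-GAL4 chimera in HepG2 cells were quantified 24 h after dosing by RT-PCR, 6-FAM labelling, HpaI digestion and capillary electrophoresis; increases over DMSO baseline were fitted.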

Measured: AC50

Chain of E-selectin (Homo sapiens) (P16581 whole entry, looked up): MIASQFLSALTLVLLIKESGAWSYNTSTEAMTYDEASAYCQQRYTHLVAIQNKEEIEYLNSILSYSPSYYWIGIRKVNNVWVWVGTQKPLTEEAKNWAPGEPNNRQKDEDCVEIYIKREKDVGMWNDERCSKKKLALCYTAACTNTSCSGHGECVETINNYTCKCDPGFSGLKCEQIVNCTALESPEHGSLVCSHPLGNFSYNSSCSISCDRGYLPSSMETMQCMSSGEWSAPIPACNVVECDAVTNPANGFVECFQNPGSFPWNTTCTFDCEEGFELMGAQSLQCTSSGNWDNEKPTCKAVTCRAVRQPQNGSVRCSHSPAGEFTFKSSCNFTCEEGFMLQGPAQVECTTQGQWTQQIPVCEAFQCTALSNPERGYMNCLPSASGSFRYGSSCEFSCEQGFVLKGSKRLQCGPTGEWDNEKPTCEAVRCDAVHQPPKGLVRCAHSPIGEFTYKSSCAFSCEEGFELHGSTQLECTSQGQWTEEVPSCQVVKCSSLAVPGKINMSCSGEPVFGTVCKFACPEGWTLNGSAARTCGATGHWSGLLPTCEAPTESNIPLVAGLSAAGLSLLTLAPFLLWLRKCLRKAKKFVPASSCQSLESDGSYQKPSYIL

CSC(=O)c1cccc2nnsc12
not listed: [19] | [20]
inactive: all other assays above

CCOC(=O)[C@H](C)Oc1ccc(Oc2nc3ccc(Cl)cc3o2)cc1
active: [6] 7.25 µM
not listed: [20]
inactive: all other assays above

CC(C)(C)[C@@H](O)[C@@H](Cc1ccc(Cl)cc1)n1cncn1
active: [6] 7.11 µM | [12] 39 µM
not listed: [9] | [19]
inactive: all other assays above

COC(=O)c1ccccc1S(=O)(=O)NC(=O)Nc1nc(OC(F)F)cc(OC(F)F)n1
not listed: [1] | [19] | [20]
inactive: all other assays above

COC(=O)CSc1cc(N=c2sc(=O)n3n2CCCC3)c(F)cc1Cl
active: [16] 1.21 µM
not listed: [1] | [9] | [20]
inactive: all other assays above

CCCCC(CC)CN1C(=O)C2C3C=CC(C3)C2C1=O (stereo unspecified)
active: [5] 19.2 µM | [6] 30.6 µM | [10] 16.9 µM | [11] 15.9 µM | [15] 17.3 µM
not listed: [9] | [20]
inactive: all other assays above

CCOC(=O)NCCOc1ccc(Oc2ccccc2)cc1
active: [2] 21.3 µM | [4] 28.5 µM | [5] 18.7 µM | [6] 25.5 µM | [7] 15 µM | [10] 20 µM | [12] 39 µM
not listed: [20]
inactive: all other assays above
